Compound activity: PubChem, several laboratories
Shown are actives, neighbours in structure and some others; about 2.5% of the full set was active somewhere.
TMEM16A act: TMEM16A chloride channel activators or potentiators, primary screen, cell-based, HTS. B-score at 10 µM. HEK293 TMEM16A/YFP-H148Q/I152L, iodide quench fluorescence; hits give low values. 0.3% of 340,000 active;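 active = fluorescence-ratio B-score plate-corrected deviation score at least 3 library SD below zero, with starting fluorescence score within 5 deviations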;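 also: channel opened by trigger with iodide after compound preincubation; score built on the fluorescence ratio of max minus min over baseline; more negative score means more quench and so TMEM16A activation or potentiation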
Target sequence (Q8BHY3 whole entry, looked up): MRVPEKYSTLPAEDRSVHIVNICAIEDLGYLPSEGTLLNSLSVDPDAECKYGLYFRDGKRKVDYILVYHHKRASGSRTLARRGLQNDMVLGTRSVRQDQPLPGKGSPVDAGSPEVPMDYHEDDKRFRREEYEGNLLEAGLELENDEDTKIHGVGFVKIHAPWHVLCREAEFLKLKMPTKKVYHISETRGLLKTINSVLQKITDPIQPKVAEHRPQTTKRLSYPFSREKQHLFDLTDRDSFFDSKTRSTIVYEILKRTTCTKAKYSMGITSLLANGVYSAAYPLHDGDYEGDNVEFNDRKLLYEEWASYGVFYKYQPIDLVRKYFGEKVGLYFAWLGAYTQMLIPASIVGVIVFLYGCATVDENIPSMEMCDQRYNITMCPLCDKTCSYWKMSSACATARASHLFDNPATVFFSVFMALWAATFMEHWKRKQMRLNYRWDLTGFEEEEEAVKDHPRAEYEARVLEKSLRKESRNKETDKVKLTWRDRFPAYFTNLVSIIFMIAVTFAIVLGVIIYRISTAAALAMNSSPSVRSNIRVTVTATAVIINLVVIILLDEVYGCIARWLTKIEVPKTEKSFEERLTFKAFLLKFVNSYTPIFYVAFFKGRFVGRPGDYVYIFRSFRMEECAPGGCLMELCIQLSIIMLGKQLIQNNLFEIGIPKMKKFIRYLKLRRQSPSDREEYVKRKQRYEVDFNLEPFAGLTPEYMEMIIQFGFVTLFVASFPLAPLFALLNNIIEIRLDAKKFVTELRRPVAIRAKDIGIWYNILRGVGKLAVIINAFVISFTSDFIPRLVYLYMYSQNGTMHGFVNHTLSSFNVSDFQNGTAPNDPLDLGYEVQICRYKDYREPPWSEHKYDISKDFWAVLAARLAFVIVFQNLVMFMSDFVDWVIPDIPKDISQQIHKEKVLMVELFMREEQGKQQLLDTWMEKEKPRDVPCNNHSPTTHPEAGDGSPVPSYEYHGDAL
KLF5 inhibitor: KLF5 expression inhibitors, primary screen, DLD-1 cells, luminescence; 0.23% of 290,000 active; inhibition, % at 5 µM; DLD-1 KLF5 promoter-luciferase reporter;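 active = inhibition above a per-plate limit of that plate's mean compound inhibition plus 3 SD, cut at about 60% in these data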;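 also: 0% = DMSO wells and 100% = LY294002 at 200 µM; higher means less KLF5 promoter-driven luciferase light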
TMEM16A inh: TMEM16A chloride channel inhibitors, primary screen, cell-based, HTS. HEK293 TMEM16A/YFP iodide influx fluorescence, ionomycin. 1.2% of 310,000 active. AID 588511, 2011. normalized B-score (activity score, 25-100; higher = stronger inhibition) at 10 µM;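 active = ratio plate-corrected score three or more library SD toward inhibition, starting fluorescence score within five deviations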;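 also: score derived from kinetic fluorescence span divided by baseline fluorescence per well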
Jurkat NFkB inh: inhibitors of induced NF-kB luciferase reporter, primary screen, TCR NF-kB activation inhibitor project, cell-based, luminescence, uHTS | inhibition, % at 4 µM | Jurkat, PMA/ionomycin-induced NF-kB luciferase reporter | 0.53% of 330,000 active; in the data active = inhibition above about 50%
697 NFkB inh: inhibitors of PMA/ionomycin-induced NF-kB reporter, 697 cells, primary screen, B-cell NF-kB inhibitor project, cell-based, luminescence, uHTS | inhibition, % at 4 µM | 0.33% of 330,000 active | 697 B-cell NF-kB luciferase reporter, 16 h; in the data active = inhibition above about 35%
aSyn 5UTR inh: MLPCN primary screen, SNCA 5' untranslated region; alpha-synuclein 5'UTR reporter, inhibitor activity; inhibition, % (tested at 7.5 µM); 0.82% of 300,000 active; AID 1813, 2009; in the data active = inhibition above about 60%;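 also: H4 neuroglioblastoma cells stably carrying SNCA 5'UTR luciferase fusion; 0% = DMSO wells and 100% = positive control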
TMEM16A reconf: TMEM16A chloride channel inhibitors, confirmation, cell-based, re-confirmation | shares compounds with TMEM16A inh | HEK293 TMEM16A/YFP-H148Q, iodide quench fluorescence; ionomycin added to raise cell calcium | inhibition, % at 10 µM | 39% of 2,300 active;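 active = mean duplicate percent inhibition, scaled so buffer wells are 0 and the reference blocker 100, over three buffer SD above buffer mean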
TMEM16A Ca cntr: calcium mobilization in TMEM16A/YFP HEK293 cells, confirmation, counter-screen for TMEM16A inhibitor project; shares compounds with TMEM16A inh; Fluo4 calcium mobilization; calcium response (% of ionomycin), % at 10 µM; 2% of 2,300 active; AID 652231, 2013;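 active = duplicate-averaged calcium signal over 20% of the ionomycin maximum, relative to buffer baseline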;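 also: each well's signal is peak minus trough fluorescence divided by its pre-addition baseline; 0% = buffer wells and 100% = ionomycin wells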
YFP-HEK293 quench: iodide YFP quench changes in parental YFP-HEK293, counter-screen for TMEM16A inhibitor project, cell-based | YFP ratio F(max-min)/F0 at 10 µM | ionomycin | shares compounds with TMEM16A inh | 2,300 tested, under 10 active;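 active = yellow fluorescent protein signal ratio exceeding the buffer control mean by over 5 SD of those controls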;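 also: ratio is mean of duplicate wells from kinetic YFP trace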
ClC-1 inh: ClC-1 chloride channel inhibition, selectivity assay for TMEM16A inhibitor project, cell-based, voltage-dependent ClC-1. ratio percent, % at 10 µM. AID 652236, 2013. CHO ClC-1-YFP, iodide influx fluorescence quench; iodide control reads 0, buffer control 100. shares compounds with TMEM16A inh. 2,300 tested, under 10 active;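 active = duplicate-mean ratio percent above the mean of iodide-only control wells, which defines zero, plus 5 of their SD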;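 also: higher percent means stronger block of ClC-1 iodide influx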
* hit, by the source's call; i = inactive; / = no result shown.

SMILES	TMEM16A act	KLF5 inhibitor	TMEM16A inh	Jurkat NFkB inh	697 NFkB inh	aSyn 5UTR inh	TMEM16A reconf	TMEM16A Ca cntr	YFP-HEK293 quench	ClC-1 inh
Cn1ncc2c(N3CCC(Cc4ccccc4)CC3)ncnc21	i	-10	i	4	-16	15	/	/	/	/
Clc1ncnc2c1oc1ccccc12	i	-21	i	-88	-133	-62	/	/	/	/
Cc1cc(C(=O)OCC(=O)Nc2cccc(S(=O)(=O)N(C)C)c2)c2ccccc2n1	i	-4	i	23	-6	6	i	i	-1.5	-2
O=C(NCCc1ccccc1)c1nccc2ccccc12	i	/	i	-36	-57	-111	/	/	/	/
CCc1nnc(NC(=O)C2Cc3ccccc3CN2S(=O)(=O)c2c(C)c(C)cc(C)c2C)s1 (configuration not stated)	i	-16	25*	-15	-6	-104	i	i	-1	6
NC(=O)C1CCN(C2=C(Cl)C(=O)c3ccccc3C2=O)CC1	i	-18	100*	0	34	-24	28%*	i	-0.97	-30
COc1ccc(NC(=O)c2sc3ncn(CC(=O)N4CCN(c5ccccn5)CC4)c(=O)c3c2C)c(OC)c1	i	-18	25*	-2	4	9	i	i	-1	-10
N#C/C(=N\Nc1ccccc1)C(=N)N1CCCCC1	i	-187	i	-124	-89	-78	/	/	/	/
Cn1c(N)c(C(=O)COC(=O)COc2ccc(C#N)cc2)c(=O)n(C)c1=O	i	11	i	1	14	-6	/	/	/	/
CC1=C(C(=O)Nc2ccc(CC(=O)NCc3ccc(OC(C)C)cc3)cc2)SCCO1	i	47	i	2	-46	56	/	/	/	/
COCC(=O)NCCSc1c(C)[nH]c2ccccc12	i	-8	100*	5	12	22	i	i	-0.92	-7
Cc1cc(C)c(S(=O)(=O)N2CCCC(C(=O)NCc3cccnc3)C2)c(C)c1 (configuration not stated)	i	-20	i	9	-3	-28	/	/	/	/
CCc1ccc(NC(=O)c2cnc(N3CCN(c4ccccn4)CC3)c3ccccc23)cc1	i	-13	i	24	-25	-28	i	i	-1.2	0
CC1CCCCN1c1ncnc(N)c1[N+](=O)[O-] (configuration not stated)	i	-5	i	-5	-1	15	/	/	/	/
CC(=O)c1ccc(NC(=S)Nc2ccc(Br)c(Cl)c2)cc1	i	-15	i	7	15	-48	/	/	/	/
Cn1ncc2c(Nc3ccc(Cl)c(Cl)c3)ncnc21	i	-69	i	-16	-10	-37	/	/	/	/
